Experimental data reported in article PMC8384837, “Expanding the binding specificity for RNA recognition by a PUF domain”.
Positions count from the first letter of the chain named.

Legend:
Test in all cases: yeast three-hybrid, YBZ-1, SC-Leu-His + 0.5 mM 3-AT, 4 days
Conditions in all cases: tags: N-Gal4 AD-HA kept; label: inside an RPR1-promoter hybrid RNA with tandem MS2 sites; ssRNA
[1] = target: T1, PUM1 PUF domain R6-IYV (Homo sapiens, UniProt Q14671 828-1176, N1043I;Q1047V)
T1 sequence: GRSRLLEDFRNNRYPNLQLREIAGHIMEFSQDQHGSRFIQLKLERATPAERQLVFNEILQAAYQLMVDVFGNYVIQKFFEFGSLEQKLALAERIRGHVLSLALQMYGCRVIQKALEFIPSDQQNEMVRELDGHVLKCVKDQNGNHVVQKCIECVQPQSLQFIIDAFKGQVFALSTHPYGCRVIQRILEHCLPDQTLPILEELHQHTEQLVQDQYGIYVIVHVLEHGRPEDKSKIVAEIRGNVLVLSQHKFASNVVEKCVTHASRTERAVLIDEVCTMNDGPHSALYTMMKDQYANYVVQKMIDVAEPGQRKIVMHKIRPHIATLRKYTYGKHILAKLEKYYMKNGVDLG
Method in brief: (§1)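 Repeat regions from input (SC-Leu) and selection (SC-Leu-His + 0.5 mM 3-AT) plates were PCR-amplified and Illumina-sequenced after four days of growth. The cells were strain YBZ-1 with a LexA–MS2 coat fusion and a HIS3 reporter, co-expressing Pumilio-1 PUF domain libraries and matching RNA elements from a centromeric plasmid. The interaction score is the log change in variant frequency from input to selection, taken in log2 with a pseudocount of 1 for absent variants.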

[2] = target: T2, PUM1 PUF domain R6-CFC (Homo sapiens, UniProt Q14671 828-1176, N1043C;Y1044F;Q1047C)
T2 sequence: T1 sequence with I216C, Y217F, V220C
Method in brief: as §1

[3] = target: PUM1 PUF domain R5-KHG (Homo sapiens, UniProt Q14671 828-1176, C1007K;R1008H;Q1011G)
Method in brief: as §1

[4] = target: PUM1 PUF domain R3-VRW (Homo sapiens, UniProt Q14671 828-1176, C935V;Q939W)
Method in brief: as §1

[5] = target: PUM1 PUF domain R8-KNR (Homo sapiens, UniProt Q14671 828-1176, N1122K;Y1123N;Q1126R)
Method in brief: as §1

[6] = target: T3, PUM1 PUF domain R6-FYI (Homo sapiens, UniProt Q14671 828-1176, N1043F;Q1047I)
T3 sequence: T1 sequence with I216F, V220I
Method in brief: as §1

[7] = target: PUM1 PUF domain R4-DHE (Homo sapiens, UniProt Q14671 828-1176, N971D;Q975E)
Method in brief: as §1

[8] = target: PUM1 PUF domain R4-SWG (Homo sapiens, UniProt Q14671 828-1176, N971S;H972W;Q975G)
Method in brief: as §1

[9] = target: PUM1 PUF domain R7-RCQ (Homo sapiens, UniProt Q14671 828-1176, S1079R;N1080C;E1083Q)
Method in brief: as §1

[10] = target: PUM1 PUF domain R5-QKC (Homo sapiens, UniProt Q14671 828-1176, C1007Q;R1008K;Q1011C)
Method in brief: as §1

[11] = target: PUM1 PUF domain R2-EWT (Homo sapiens, UniProt Q14671 828-1176, N899E;Y900W;Q903T)
Method in brief: as §1

[12] = target: PUM1 PUF domain R1-VFR (Homo sapiens, UniProt Q14671 828-1176, S863V;R864F;Q867R)
Method in brief: as §1

[13] = target: PUM1 PUF domain R1-GAS (Homo sapiens, UniProt Q14671 828-1176, S863G;R864A;Q867S)
Method in brief: as §1

[14] = target: PUM1 PUF domain R1-RFI (Homo sapiens, UniProt Q14671 828-1176, S863R;R864F;Q867I)
Method in brief: as §1

[15] = target: PUM1 PUF domain R1-KIE (Homo sapiens, UniProt Q14671 828-1176, S863K;R864I;Q867E)
Method in brief: as §1

[16] = target: PUM1 PUF domain R7-RKR (Homo sapiens, UniProt Q14671 828-1176, S1079R;N1080K;E1083R)
Method in brief: as §1

[17] = target: PUM1 PUF domain R3-RMK (Homo sapiens, UniProt Q14671 828-1176, C935R;R936M;Q939K)
Method in brief: as §1

## GGCUAGAACUAGUGGAUCCCCCGGCGCCCGGCGGCUCGAGCCCGGGUAAGUGUAAAUAGUCUGCAUGCCGCCGGGCGCCAUGCCUGCAGGUCGACUCUAGAAAACAUG
[1]
  binding signal: 2.91 log2 enrichment (interaction score)
[2]
  binding signal: 1.34 log2 enrichment (interaction score)
[3]
  binding signal: 3.79 log2 enrichment (interaction score)
[4]
  binding signal: 3.7 log2 enrichment (interaction score)
[5]
  binding signal: 1.82 log2 enrichment (interaction score)
[6]
  binding signal: 2.78 log2 enrichment (interaction score)

## GGCUAGAACUAGUGGAUCCCCCGGCGCCCGGCGGCUCGAGCCCGGGUAAGUGAAAAUAGUCUGCAUGCCGCCGGGCGCCAUGCCUGCAGGUCGACUCUAGAAAACAUG
[2]
  binding signal: 4.06 log2 enrichment (interaction score)

## GGCUAGAACUAGUGGAUCCCCCGGCGCCCGGCGGCUCGAGCCCGGGUAAGUGUAUAUAGUCUGCAUGCCGCCGGGCGCCAUGCCUGCAGGUCGACUCUAGAAAACAUG
[7]
  binding signal: 4.57 log2 enrichment (interaction score)
[8]
  binding signal: 2.5 log2 enrichment (interaction score)

## GGCUAGAACUAGUGGAUCCCCCGGCGCCCGGCGGCUCGAGCCCGGGUAAGUGUACAUAGUCUGCAUGCCGCCGGGCGCCAUGCCUGCAGGUCGACUCUAGAAAACAUG
[7]
  binding signal: 2.01 log2 enrichment (interaction score)

## GGCUAGAACUAGUGGAUCCCCCGGCGCCCGGCGGCUCGAGCCCGGGUAAGUCUAAAUAGUCUGCAUGCCGCCGGGCGCCAUGCCUGCAGGUCGACUCUAGAAAACAUG
[9]
  binding signal: 2.3 log2 enrichment (interaction score)

## GGCUAGAACUAGUGGAUCCCCCGGCGCCCGGCGGCUCGAGCCCGGGUAAGUGUUAAUAGUCUGCAUGCCGCCGGGCGCCAUGCCUGCAGGUCGACUCUAGAAAACAUG
[10]
  binding signal: 3.74 log2 enrichment (interaction score)

## GGCUAGAACUAGUGGAUCCCCCGGCGCCCGGCGGCUCGAGCCCGGGUAAGUGUAAAAAGUCUGCAUGCCGCCGGGCGCCAUGCCUGCAGGUCGACUCUAGAAAACAUG
[11]
  binding signal: 2.39 log2 enrichment (interaction score)

## GGCUAGAACUAGUGGAUCCCCCGGCGCCCGGCGGCUCGAGCCCGGGUAAGUGUAAAUCGUCUGCAUGCCGCCGGGCGCCAUGCCUGCAGGUCGACUCUAGAAAACAUG
[12]
  binding signal: 3.96 log2 enrichment (interaction score)
[13]
  binding signal: 2.52 log2 enrichment (interaction score)

## GGCUAGAACUAGUGGAUCCCCCGGCGCCCGGCGGCUCGAGCCCGGGUAAGUGUAAAUUGUCUGCAUGCCGCCGGGCGCCAUGCCUGCAGGUCGACUCUAGAAAACAUG
[12]
  binding signal: 1.47 log2 enrichment (interaction score)
[14]
  binding signal: 2.47 log2 enrichment (interaction score)
[15]
  binding signal: 3.28 log2 enrichment (interaction score)

## GGCUAGAACUAGUGGAUCCCCCGGCGCCCGGCGGCUCGAGCCCGGGUAAGUUUAAAUAGUCUGCAUGCCGCCGGGCGCCAUGCCUGCAGGUCGACUCUAGAAAACAUG
[16]
  binding signal: 2.99 log2 enrichment (interaction score)

## GGCUAGAACUAGUGGAUCCCCCGGCGCCCGGCGGCUCGAGCCCGGGUAAGCGUAAAUAGUCUGCAUGCCGCCGGGCGCCAUGCCUGCAGGUCGACUCUAGAAAACAUG
[5]
  binding signal: 2.46 log2 enrichment (interaction score)

## GGCUAGAACUAGUGGAUCCCCCGGCGCCCGGCGGCUCGAGCCCGGGUAAGUGUAAUUAGUCUGCAUGCCGCCGGGCGCCAUGCCUGCAGGUCGACUCUAGAAAACAUG
[17]
  binding signal: 4.31 log2 enrichment (interaction score)
